A number with no mark means an inactive call. Results filed as inconclusive are left out. Activity calls are given as the source filed them. Unless noted, calls come from the whole dose curve; as a rule, active = well fitted curve in the direction sought with a large enough effect; inconclusive = small, poorly fitted or top-dose-only effect, or another doubt; inactive = no such curve, though single readings can be large; an effect the other way counts as inactive or inconclusive.
Key:
[1] = molecular target: Lysosomal acid glucosylceramidase (Homo sapiens) (UniProt P04062); assay: Glucocerebrosidase-p2 (AID 348; in the data active = potency below about 10 µM; note: potency is the fitted concentration of half-maximal effect); conditions: purified GBA, blue fluorogenic substrate, 40 min
Summary of the method: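 Compounds titrated from 0.6 nM upwards against 0.2 nM enzyme in pH 5.9 citric acid/KH2PO4, taurocholate, tween-20; blue fluorogenic substrate 80 uM, 40 min room temperature, stopped and read Ex 365/Em 440 for AC50.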

[2] = AP1 Signaling Pathway (AID 357; active = well fitted curve in either direction with a large enough effect, not every such curve was filed as active; note: % is set by controls: 0 for no effect and ±100 for the full control effect); conditions: ME-180 AP-1-bla reporter, EGF-induced, beta-lactamase ratio, 5 h; at 7.69 µM (top of the series) unless noted
Summary of the method: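 ME-180 cells with beta-lactamase reporter under AP-1 response element, stimulated with EC50 EGF; compounds tested in titration series, 5 h at 37 °C. CCF4 substrate added 2.5 h at room temperature; 460/530 nm emission ratio gave %activity and AC50.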

[3] = NFAT Signaling Pathway (AID 444; active = well fitted curve in either direction with a large enough effect, not every such curve was filed as active;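 note: carbachol stimulus at about its EC50 of 1 µM final; % is set by controls: 0 for no effect and ±100 for the full control effect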); conditions: Jurkat NFAT-bla M1, carbachol, beta-lactamase ratio, 5 h; at 7.69 µM (top of the series) unless noted
Summary of the method: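 Read-out: CCF4 FRET ratio (460 nm/530 nm) after 1 h RT dye loading, used for %activity and AC50 from titration series. Cells: Jurkat NFAT-β-lactamase/M1 line, treated with compound plus 1 uM carbachol for 5 h, 37 °C.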

[4] = Stat Signaling Pathway (AID 446; active = well fitted curve in either direction with a large enough effect, not every such curve was filed as active;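 note: ME-180 cervical cancer cells given 40 pM IL-6 alongside compound; SIE-controlled beta-lactamase reporter measured as 460/530 nm FRET emission ratio; % is set by controls: 0 for no effect and ±100 for the full control effect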); conditions: ME-180 SIE beta-lactamase reporter, IL-6 stimulated, 5 h; at 7.69 µM (top of the series) unless noted
Summary of the method: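 Screening format detects activators and inhibitors alike: ME-180 SIE-bla cells stimulated at 40 pM IL-6 for 5 hrs with compound, then dual-emission beta-lactamase read at 405 nm excitation.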

[5] = molecular target: Glucocorticoid receptor (Homo sapiens) (UniProt P04150); assay: GR-GFP Redistribution (AID 450;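 active = compounds whose dose series gives a full or clear partial fitted curve of increased nuclear translocation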; note: potency is the fitted concentration of half-maximal effect); conditions: U2OS GR-GFP nuclear translocation, laser cytometry, 2 h
[6] = molecular target: Glucocorticoid receptor (Homo sapiens) (UniProt P04150); assay: GR-EFC Redistribution (AID 451; calls by dose curve; note: potency is the fitted concentration of half-maximal effect); conditions: CHO-K1 GR-EFC translocation, beta-gal luminescence, 2 h
Summary of the method: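 Translocation of GR-ED fusion to nuclear EA restores b-gal, read by luminescence after 1 h room-temperature detection. Engineered CHO-K1 biosensor cells, 1,000/well, exposed 2 h at 37 C to titrations up to 46 uM final.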

[7] = molecular target: Mitogen-activated protein kinase 10 (Mus musculus) (UniProt Q61831); assay: JNK3 AlphaScreen Assay (AID 530; active = well fitted curve in either direction with a large enough effect, not every such curve was filed as active;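 note: kinase came from lysate of stimulated human HepG2 cells; signal reports phosphorylation of biotinylated GST-cJun 1-79 at Ser73 with 10 µM ATP; % is set by controls: 0 for no effect and ±100 for the full control effect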); conditions: JNK3 lysate, c-Jun phosphorylation; series mostly up to 57.1 µM
Summary of the method: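 Compound titrations were preincubated 15 minutes at room temperature with substrate, antibody and pre-activated JNK3-containing HepG2 lysate. Reactions were started with 10 uM ATP and stopped with EDTA-containing bead buffer for AlphaScreen detection.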

[8] = molecular target: Dual specificity protein kinase CLK4 (Homo sapiens) (UniProt Q9HAZ1); assay: qHTS Assay for Inhibitors of CDC-like Kinase 4 (Kinase-Glo Assay) (AID 1770); conditions: recombinant Clk4, Kinase-Glo ATP depletion luminescence; series mostly up to 66.7 µM; note: nearly all actives have a fitted effect of over 65% in size; note: potency is the fitted concentration of half-maximal effect
Summary of the method: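 Luminescent ATP-depletion read-out (Kinase-Glo) after 4.5 h room-temperature reaction of Clk4 (25 nM final) with RS peptide (100 uM) and ATP (1 uM), pH 7.5 Tris buffer with MgCl2 and DTT.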

[9] = molecular target: Dual specificity protein kinase CLK4 (Homo sapiens) (UniProt Q9HAZ1); assay: qHTS Assay for Inhibitors of CDC-like Kinase 4 (ADP-Glo Assay) (AID 1771); conditions: recombinant CLK4, ADP-Glo luminescence; series mostly up to 80 µM; note: nearly all actives have a fitted effect of over 70% in size; note: potency is the fitted concentration of half-maximal effect
Summary of the method: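 25 nM Clk4 with 100 uM RS repeat peptide and 1 uM ATP (final) in buffer with 2 mM MgCl2, 0.5 mM EGTA, 2.5 mM DTT, 0.01% Triton X-100; 1 h at room temperature; ADP-Glo luminescence for ADP formed.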

[10] = molecular target: Dual specificity protein kinase CLK4 (Homo sapiens) (UniProt Q9HAZ1); assay: qHTS Assay for Inhibitors of CDC-like Kinase 4 (ADP-FP Assay) (AID 1795); conditions: Transcreener ADP fluorescence polarization; series mostly up to 50 µM; note: nearly all actives have a fitted effect of over 60% in size; note: potency is the fitted concentration of half-maximal effect
Summary of the method: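 Kinase activity was measured as ADP production using Transcreener orange tracer (4 nM) and ADP antibody (1 ug/mL) fluorescence polarization, with ADP calculated from a calibration curve. The 1 h reaction contained 6.25 nM Clk4, 1 uM ATP and 100 uM RS peptide at pH 7.5 with Mg2+.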

[11] = molecular target: Ubiquitin carboxyl-terminal hydrolase 1 (Homo sapiens) (UniProt O94782); assay: Inhibitors of USP1/UAF1: Pilot qHTS (AID 504865); conditions: purified USP1/UAF1, Ub-rhodamine cleavage fluorescence; series mostly up to 54.9 µM;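 note: rhodamine fluorescence freed from ubiquitin-rhodamine substrate followed over time; top concentration of the series differs between compounds; % is set by controls: 0 for no effect and ±100 for the full control effect; nearly all actives have a fitted effect of over 35% in size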
Summary of the method: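 Deubiquitinase activity followed as kinetic rhodamine fluorescence release from 150 nM Ub-Rho. 1 nM USP1/UAF1 with compound, after 15 min room-temperature preincubation, in HEPES pH 7.8 buffer containing TCEP, EDTA, BSA and Tween-20.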

[12] = Primary qHTS for small molecule stabilizers of the endoplasmic reticulum resident proteome: Secreted ER Calcium Modulated Protein (SERCaMP) assay (AID 1508630); conditions: SH-SY5Y GLuc-SERCaMP (Gaussia luciferase released on ER calcium loss) secretion, thapsigargin, luminescence; series mostly up to 38.4 µM; note: % is set by controls: 0 for no effect and ±100 for the full control effect
Summary of the method: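 GLuc-SERCaMP-expressing SH-SY5Y cells, pretreated 16 h with compound, are challenged with thapsigargin to empty ER calcium stores; after 4 h, coelenterazine is added directly to the medium and luminescence is imaged.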

[13] = molecular target: Cytochrome P450 1A2 (Homo sapiens) (UniProt P05177); assay: p450-cyp1a2 (AID 410; calls by dose curve; note: potency is the fitted concentration of half-maximal effect); conditions: recombinant CYP1A2, luciferin-ME demethylation, luminescence; series mostly up to 57 µM
Summary of the method: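 20nM CYP1A2 with 100uM Luciferin-ME (at Km) in 100mM KPO4; compound preincubated 10 min, NADPH regeneration added, 60 min at room temperature. Luciferin quantified by luminescence after detection reagent; normalized to 57 uM furafylline.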

[14] = molecular target: Cytochrome P450 3A4 (Homo sapiens) (UniProt P08684); assay: qHTS Assay for Inhibitors and Substrates of Cytochrome P450 3A4 (AID 884); conditions: recombinant CYP3A4, Luciferin-PPXE luminescence; series mostly up to 57.1 µM; note: potency is the fitted concentration of half-maximal effect; nearly all actives have a fitted effect of over 50% in size
Summary of the method: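 20 nM human CYP3A4 with 25 uM Luciferin-PPXE (at KM) in 200 mM KPO4, preincubated 10 min with compound; NADPH regeneration started a 60 min RT reaction. Luciferin detected by luminescence, normalized to 57 uM ketoconazole as full inhibition.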

[15] = molecular target: Cytochrome P450 3A4 (Homo sapiens) (UniProt P08684); assay: qHTS Assay for Activators of Cytochrome P450 3A4 (AID 885); conditions: recombinant CYP3A4, Luciferin-PPXE luminescence, 60 min; series mostly up to 57.1 µM; note: nearly all actives have a fitted effect of over 65% in size
Summary of the method: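 Steps: enzyme/substrate mix dispensed; compound added, 10 min RT; NADPH regeneration solution added, 60 min RT; luciferin detection buffer stops reaction; 20 min later luminescence measured.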

[16] = molecular target: 3',5'-cyclic-AMP phosphodiesterase 4B (Homo sapiens) (UniProt Q07343); assay: qHTS Assay for Inhibitors of PDE-IV (AID 607; active = well fitted activation curve with a large enough effect in the main read-out, with a control signal flat, not every such curve was filed as active; note: % of control where 0% means no effect); conditions: HEK293 ACTOne CNG channel cells, membrane potential fluorescence; series mostly up to 22.9 µM
Summary of the method: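 The readout is membrane depolarisation from a cAMP-sensing CNG channel, detected with a potential dye at ex 535/em 590. Cells were HEK293-derived (endogenous PDE-IV) at 1000 cells/well, titrated up to 22.9 uM final.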

[17] = molecular target: Cytochrome P450 2D6 (Homo sapiens) (UniProt P10635); assay: qHTS Assay for Inhibitors and Substrates of Cytochrome P450 2D6 (AID 891); conditions: recombinant CYP2D6, luciferin-ME EGE luminescence; series mostly up to 57.1 µM; note: potency is the fitted concentration of half-maximal effect; nearly all actives have a fitted effect of over 60% in size
Summary of the method: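 Human CYP2D6 (5 nM) with 30 uM Luciferin-ME EGE (at Km) in 100 mM KPO4, compound preincubated 10 min, then NADPH regeneration system for 60 min at room temperature. Luciferin read by luminescence; normalized to 1.43 uM quinidine.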

[18] = qHTS Assay for Identification of Small Molecule Agonists for Hypoxia Response Element Signaling Pathway (AID 914; active = well fitted activation curve with a large enough effect in the signal ratio, with a control signal flat, not every such curve was filed as active; the % refers to the signal ratio; note: % of control where 0% means no effect); conditions: ME-180 (cervical carcinoma) HRE-bla reporter, beta-lactamase ratio, CoCl2, 17 h; activation: stronger effect = higher value
Summary of the method: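 qHTS titration; ME-180 HRE-bla cells; EC50 CoCl2 co-treatment, 17 h at 37 degrees Celsius; CCF4 dye, ex 405nm, em 460nm and 530nm; %Activity from ratio; AC50.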

Chain of Ubiquitin carboxyl-terminal hydrolase 1 (Homo sapiens) (O94782 whole entry, looked up): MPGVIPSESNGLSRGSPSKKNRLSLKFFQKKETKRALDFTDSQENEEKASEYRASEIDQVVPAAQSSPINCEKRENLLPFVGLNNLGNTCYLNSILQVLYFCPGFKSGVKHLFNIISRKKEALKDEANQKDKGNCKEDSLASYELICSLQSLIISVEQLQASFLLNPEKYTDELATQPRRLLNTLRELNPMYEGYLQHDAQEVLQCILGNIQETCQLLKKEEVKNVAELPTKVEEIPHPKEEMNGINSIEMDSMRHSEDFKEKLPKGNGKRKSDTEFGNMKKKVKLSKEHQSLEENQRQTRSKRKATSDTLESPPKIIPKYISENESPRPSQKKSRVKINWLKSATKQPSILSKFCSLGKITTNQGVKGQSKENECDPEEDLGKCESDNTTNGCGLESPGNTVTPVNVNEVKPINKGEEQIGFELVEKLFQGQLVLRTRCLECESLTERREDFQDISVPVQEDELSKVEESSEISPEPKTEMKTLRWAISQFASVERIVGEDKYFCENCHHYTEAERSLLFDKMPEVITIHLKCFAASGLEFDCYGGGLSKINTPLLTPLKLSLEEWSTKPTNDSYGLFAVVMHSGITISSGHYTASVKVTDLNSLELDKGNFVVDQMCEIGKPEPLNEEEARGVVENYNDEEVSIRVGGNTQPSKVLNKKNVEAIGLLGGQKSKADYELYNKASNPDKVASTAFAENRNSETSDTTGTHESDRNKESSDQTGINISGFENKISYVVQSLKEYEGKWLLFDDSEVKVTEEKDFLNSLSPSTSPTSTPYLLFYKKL
Chain of Glucocorticoid receptor (Homo sapiens) (P04150 whole entry, looked up, the tested form may be a part): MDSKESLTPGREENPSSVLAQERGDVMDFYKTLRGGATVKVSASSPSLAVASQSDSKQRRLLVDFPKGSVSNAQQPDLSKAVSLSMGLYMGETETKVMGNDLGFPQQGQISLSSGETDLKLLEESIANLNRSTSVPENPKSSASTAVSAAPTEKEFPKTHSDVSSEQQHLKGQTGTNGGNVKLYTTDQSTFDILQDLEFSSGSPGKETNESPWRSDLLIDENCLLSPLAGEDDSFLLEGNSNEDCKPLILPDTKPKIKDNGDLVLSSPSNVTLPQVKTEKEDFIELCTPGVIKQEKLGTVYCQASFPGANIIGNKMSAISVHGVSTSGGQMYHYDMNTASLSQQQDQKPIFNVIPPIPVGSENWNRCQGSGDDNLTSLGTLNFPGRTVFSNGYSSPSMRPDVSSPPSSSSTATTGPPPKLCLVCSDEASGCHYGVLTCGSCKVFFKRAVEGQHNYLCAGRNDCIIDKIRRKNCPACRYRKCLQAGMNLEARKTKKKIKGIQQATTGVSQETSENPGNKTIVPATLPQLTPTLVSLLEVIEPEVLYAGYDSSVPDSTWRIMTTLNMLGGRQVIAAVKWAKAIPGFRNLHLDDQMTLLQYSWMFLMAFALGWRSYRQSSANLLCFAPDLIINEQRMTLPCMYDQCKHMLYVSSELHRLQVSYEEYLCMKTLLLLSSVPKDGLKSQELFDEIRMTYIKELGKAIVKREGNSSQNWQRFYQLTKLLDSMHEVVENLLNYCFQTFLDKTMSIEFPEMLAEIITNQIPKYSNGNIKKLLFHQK
Chain of Cytochrome P450 3A4 (Homo sapiens) (P08684 whole entry, looked up): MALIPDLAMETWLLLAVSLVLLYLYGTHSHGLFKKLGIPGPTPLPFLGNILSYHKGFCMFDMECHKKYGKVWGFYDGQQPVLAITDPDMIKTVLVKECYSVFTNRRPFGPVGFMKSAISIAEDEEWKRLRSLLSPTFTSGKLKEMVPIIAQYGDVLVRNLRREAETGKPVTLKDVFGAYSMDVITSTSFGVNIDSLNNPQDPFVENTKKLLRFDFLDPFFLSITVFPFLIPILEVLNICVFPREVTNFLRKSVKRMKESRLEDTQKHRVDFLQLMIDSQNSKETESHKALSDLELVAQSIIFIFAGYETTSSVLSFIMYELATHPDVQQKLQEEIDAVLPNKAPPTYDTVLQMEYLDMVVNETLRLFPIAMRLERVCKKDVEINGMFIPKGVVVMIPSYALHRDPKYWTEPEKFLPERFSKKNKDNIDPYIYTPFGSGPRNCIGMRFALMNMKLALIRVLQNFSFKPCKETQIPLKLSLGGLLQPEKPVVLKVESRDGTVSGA
Chain of Dual specificity protein kinase CLK4 (Homo sapiens) (Q9HAZ1 whole entry, looked up): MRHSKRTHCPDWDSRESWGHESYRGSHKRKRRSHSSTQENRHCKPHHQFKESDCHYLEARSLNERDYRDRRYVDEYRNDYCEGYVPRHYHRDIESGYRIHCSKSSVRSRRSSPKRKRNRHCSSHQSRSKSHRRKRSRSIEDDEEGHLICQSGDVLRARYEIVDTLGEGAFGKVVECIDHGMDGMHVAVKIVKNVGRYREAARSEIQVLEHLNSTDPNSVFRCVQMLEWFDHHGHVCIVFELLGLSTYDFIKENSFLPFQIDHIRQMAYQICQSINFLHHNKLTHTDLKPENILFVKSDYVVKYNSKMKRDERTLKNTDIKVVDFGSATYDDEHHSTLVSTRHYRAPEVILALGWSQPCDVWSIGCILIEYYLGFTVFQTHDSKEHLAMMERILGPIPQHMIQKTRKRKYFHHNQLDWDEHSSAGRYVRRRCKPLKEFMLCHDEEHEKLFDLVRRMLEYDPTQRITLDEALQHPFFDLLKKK
Chain of Lysosomal acid glucosylceramidase (Homo sapiens) (P04062 whole entry, looked up): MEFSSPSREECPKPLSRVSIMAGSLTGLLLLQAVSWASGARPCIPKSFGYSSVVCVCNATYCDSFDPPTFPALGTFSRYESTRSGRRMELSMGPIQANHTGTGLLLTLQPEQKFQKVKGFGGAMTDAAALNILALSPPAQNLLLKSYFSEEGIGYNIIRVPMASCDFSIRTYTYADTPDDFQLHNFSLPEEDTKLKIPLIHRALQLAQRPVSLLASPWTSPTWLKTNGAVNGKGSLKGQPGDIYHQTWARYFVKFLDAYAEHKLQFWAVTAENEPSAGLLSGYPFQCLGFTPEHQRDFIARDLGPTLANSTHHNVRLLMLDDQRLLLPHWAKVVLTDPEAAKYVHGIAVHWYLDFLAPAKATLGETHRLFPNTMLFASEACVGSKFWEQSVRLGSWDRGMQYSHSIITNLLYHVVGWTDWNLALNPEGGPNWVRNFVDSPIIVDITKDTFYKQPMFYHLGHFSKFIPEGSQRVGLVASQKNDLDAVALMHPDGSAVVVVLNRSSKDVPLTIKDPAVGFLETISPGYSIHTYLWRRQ
Chain of Cytochrome P450 1A2 (Homo sapiens) (P05177 whole entry, looked up): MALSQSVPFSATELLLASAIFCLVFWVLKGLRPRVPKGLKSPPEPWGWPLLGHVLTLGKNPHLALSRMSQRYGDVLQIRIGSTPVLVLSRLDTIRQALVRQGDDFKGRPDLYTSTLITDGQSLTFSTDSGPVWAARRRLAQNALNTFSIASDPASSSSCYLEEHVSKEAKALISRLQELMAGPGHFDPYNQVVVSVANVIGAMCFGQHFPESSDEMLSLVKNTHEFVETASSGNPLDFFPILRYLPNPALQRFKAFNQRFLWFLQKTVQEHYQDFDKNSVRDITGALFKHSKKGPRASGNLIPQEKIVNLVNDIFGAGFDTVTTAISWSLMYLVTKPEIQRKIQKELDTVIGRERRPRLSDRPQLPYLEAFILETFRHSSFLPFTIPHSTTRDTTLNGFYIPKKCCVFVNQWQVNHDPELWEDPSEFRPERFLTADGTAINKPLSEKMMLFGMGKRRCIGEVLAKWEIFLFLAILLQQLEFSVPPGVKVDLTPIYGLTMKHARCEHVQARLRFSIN
Chain of Cytochrome P450 2D6 (Homo sapiens) (P10635 whole entry, looked up): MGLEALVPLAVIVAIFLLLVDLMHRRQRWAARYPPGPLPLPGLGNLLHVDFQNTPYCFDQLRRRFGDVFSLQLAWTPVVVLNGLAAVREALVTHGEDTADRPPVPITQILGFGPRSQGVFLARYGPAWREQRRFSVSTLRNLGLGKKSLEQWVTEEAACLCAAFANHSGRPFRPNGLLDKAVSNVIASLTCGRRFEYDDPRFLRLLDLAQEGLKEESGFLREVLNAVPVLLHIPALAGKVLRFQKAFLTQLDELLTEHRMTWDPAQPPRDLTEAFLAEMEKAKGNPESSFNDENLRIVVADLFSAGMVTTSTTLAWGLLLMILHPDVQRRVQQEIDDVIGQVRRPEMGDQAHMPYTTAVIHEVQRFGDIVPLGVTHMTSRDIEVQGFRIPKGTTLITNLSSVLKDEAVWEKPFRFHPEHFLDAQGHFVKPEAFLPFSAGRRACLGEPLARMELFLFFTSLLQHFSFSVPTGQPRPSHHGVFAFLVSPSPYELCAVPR
Chain of 3',5'-cyclic-AMP phosphodiesterase 4B (Homo sapiens) (Q07343 whole entry, looked up): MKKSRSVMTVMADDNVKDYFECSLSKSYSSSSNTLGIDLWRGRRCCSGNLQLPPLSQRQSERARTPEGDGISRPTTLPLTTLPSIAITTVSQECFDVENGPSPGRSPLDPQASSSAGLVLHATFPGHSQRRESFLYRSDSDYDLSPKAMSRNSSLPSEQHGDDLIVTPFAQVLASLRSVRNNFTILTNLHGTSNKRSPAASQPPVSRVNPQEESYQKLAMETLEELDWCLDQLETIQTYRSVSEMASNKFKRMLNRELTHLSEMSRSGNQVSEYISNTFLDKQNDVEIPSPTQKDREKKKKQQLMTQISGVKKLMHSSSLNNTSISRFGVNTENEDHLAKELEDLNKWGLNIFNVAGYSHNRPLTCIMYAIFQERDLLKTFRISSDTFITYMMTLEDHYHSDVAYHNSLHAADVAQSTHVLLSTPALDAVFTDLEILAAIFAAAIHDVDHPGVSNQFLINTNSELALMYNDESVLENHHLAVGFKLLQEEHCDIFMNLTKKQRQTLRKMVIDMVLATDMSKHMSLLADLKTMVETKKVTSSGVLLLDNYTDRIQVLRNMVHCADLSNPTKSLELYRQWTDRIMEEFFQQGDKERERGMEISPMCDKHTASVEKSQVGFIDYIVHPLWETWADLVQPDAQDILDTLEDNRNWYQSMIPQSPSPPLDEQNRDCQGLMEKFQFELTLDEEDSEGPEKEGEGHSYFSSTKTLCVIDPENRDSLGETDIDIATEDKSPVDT

Row | Structure (SMILES) | Potency [1] [µM] | activity change, negative = inhibition [2] [%] | activity change, negative = inhibition [3] [%] | activity, negative = inhibition [4] [%] | Potency [5] [µM] | Potency [6] [µM] | Potency [7] | Potency [8] | Potency [9] | Potency [10] | Potency [11] | outcome [12] | Potency [13] | Potency [14] | Potency [15] | Potency [16] | Potency [17] | activation [18] [%]
1 | COc1cccc(Cn2c(=O)c(CCc3ccccc3)nc3cnc(N4CCOCC4)nc32)c1 | > 11.4 | 0.275 | -19.1 | -8.53 | > 9.22 | > 46 | inactive | inactive | inactive | inactive | inactive | inactive |  |  |  |  |  | 
2 | Cc1cnc(CNc2nc(-c3c(C)noc3C)nc3ccccc23)cn1 | > 11.4 | 9.21 | 15 | -4.92 | > 46 | > 46 | inactive | inactive | inactive | inactive | inactive | inactive |  |  |  |  |  | 
3 | COc1ccc(CNc2nc(-c3cccc(C#N)c3)nc3ccccc23)c(OC)c1 | > 11.4 | -19.2 |  | -10.1 | > 46 | > 46 | inactive | inactive | inactive | inactive | inactive | inactive | 2.51 µM (active) | 2.51 µM (active) | inactive |  |  | 
4 | COc1ccc(Oc2ncc3ncc(=O)n(-c4ccc(OC)cc4)c3n2)cc1 | > 11.4 | -24.9 | -12.3 | -13.9 | > 9.22 | > 46 | inactive | 2.82 µM (active) | 2 µM (active) | 4.47 µM (active) | inactive | inactive |  |  |  |  |  | 
5 | COCCn1c(=O)c(CCc2ccccc2)nc2cnc(N3CCOCC3)nc21 | > 11.4 | -24.7 | -12.9 | -3.32 | > 9.22 | > 46 | inactive | inactive | inactive | inactive | inactive | inactive |  |  |  | inactive |  | 
6 | Cc1cccc(CNc2ncncc2-c2ccccc2Cl)c1 | > 11.4 | -12.3 |  | -14.1 | > 46 | > 46 | inactive | inactive | inactive | inactive | inactive | inactive | 3.16 µM (active) | 0.199 µM (active) | inactive |  | 2 µM (active) | -10.3
7 | Cn1c(=O)c(-c2cc(F)cc(F)c2)nc2cnc(Nc3ccccc3)nc21 | > 11.4 | -3.31 | 6.94 | 4.13 | > 9.22 | > 46 | inactive | inactive | inactive | inactive | inactive | inactive |  |  |  | inactive |  | 
8 | c1cncc(-c2nc(NCc3cccs3)c3ccccc3n2)c1 | > 11.4 | -18.5 |  | 1.18 | > 46 | > 46 | inactive | 1.58 µM (active) | 1.26 µM (active) | 2 µM (active) | inactive | inactive | 0.316 µM (active) | 2 µM (active) | inactive |  | 6.31 µM (active) | 
9 | Cc1nc2cncnc2n(Cc2ccccc2Cl)c1=O | > 11.4 | -18 | -1.6 | -18.9 | > 9.22 | > 46 | inactive | inactive | inactive | inactive | inactive | inactive |  |  |  |  |  | 
10 | COc1cccc(Cn2c(=O)c(-c3cc(F)cc(F)c3)nc3cncnc32)c1 | > 11.4 | 0.277 | 0.731 | -1.76 | > 9.22 | > 46 |  | inactive | inactive | inactive | inactive | inactive |  |  |  |  |  | 
